Source: PubChem
NS1 function inh: inhibitors of influenza NS1 protein function. actives 0.4% (n = 270,000). Potency, µM (titrated, usually from 46.1 µM), inactives show top-dose activity, positive = more growth. AID 2326; calls by dose curve; further: potency means the concentration at half of the fitted maximal effect; actives are rising curves; nearly all actives have a fitted effect of over 50% in size
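Read-out: OD600 growth recovery of NS1-expressing budding yeast. Cells grown overnight at 30C in -URA glucose medium, washed, resuspended and diluted 1:100 in 2% galactose assay medium, pH 6.0. Same strain lacking NS1 served as positive control.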
Shiga toxin inh: inhibitors of Shiga toxin in Vero cells; Vero cells, Shiga toxin protein synthesis inhibition reporter; inhibition, % at 38.7 µM; actives 9.2% (n = 290,000); AID 2315; in the data active means inhibition mostly above about 28%, no sharp cut-off; inactive means mostly below about 43%; further: 0% is about no effect
Giardia FBPA inh: Giardia lamblia aldolase inhibition; purified Giardia FBPA; Potency, µM (series often up to 59.6 µM), for the others: at the highest dose activity, negative = inhibition, most hits filed as inhibitors; actives 0.71% (n = 290,000); AID 2451; further: potency means the concentration at half of the fitted maximal effect; on the % scale 0 is the no-effect control and ±100 the full control effect; nearly all actives have a fitted effect of over 55% in size
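40 nM FBPA preincubated 10 min at RT with compound (up to 57.5 uM final), then substrate plus GAPDH/TPI/NAD/arsenate coupling and diaphorase/resazurin added. Fluorescence read after 20 min at RT, 525/598 nm.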
CHX counter: affects cycloheximide protein synthesis inhibition readout, counter-screen; cell reporter, cycloheximide protein synthesis inhibition counterscreen; max response, %; actives 12% (n = 300,000); AID 2314; in the data active means max response mostly above about 13%, no sharp cut-off; inactive means mostly below about 14%; further: read at 38.3 µM for the half of the compounds with a filed dose; 0% is about no effect
LmPK inhibitor: inhibitors of Leishmania mexicana pyruvate kinase | Potency, µM (top dose mostly 57.5 µM), without a hit: at the top dose activity change, negative = inhibition, hits mostly inhibitors | Q27686 | purified LmPK, Kinase-Glo ATP luminescence, 1 h | actives 0.37% (n = 290,000); further: potency means the concentration at half of the fitted maximal effect; on the % scale 0 is the no-effect control and ±100 the full control effect
Target sequence (Q27686 whole entry, looked up): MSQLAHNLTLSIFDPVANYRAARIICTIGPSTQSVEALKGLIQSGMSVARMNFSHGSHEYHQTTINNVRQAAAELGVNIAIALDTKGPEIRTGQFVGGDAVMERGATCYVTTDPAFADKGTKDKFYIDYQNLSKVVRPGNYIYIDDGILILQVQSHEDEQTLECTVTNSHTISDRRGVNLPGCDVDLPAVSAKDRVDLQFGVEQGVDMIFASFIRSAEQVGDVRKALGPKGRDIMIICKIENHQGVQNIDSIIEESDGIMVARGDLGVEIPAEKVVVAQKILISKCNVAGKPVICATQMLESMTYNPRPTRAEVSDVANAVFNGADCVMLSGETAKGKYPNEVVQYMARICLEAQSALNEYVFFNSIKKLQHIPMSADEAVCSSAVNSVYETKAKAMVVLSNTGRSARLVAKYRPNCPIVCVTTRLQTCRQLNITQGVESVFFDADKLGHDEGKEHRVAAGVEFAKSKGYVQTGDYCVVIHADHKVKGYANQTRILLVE
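0.1 nM LmPK, 0.5 mM PEP, 0.1 mM ADP; 50 mM imidazole pH 7.2, 7 mM MgCl2, 50 mM KCl; 1 h RT. Kinase-Glo luminescence readout, normalized to no-enzyme (full inhibition) and uninhibited wells.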
Starred values were filed as active, the others as inactive; ? = inconclusive; . = no result shown; [ ] = dose if it differs, or a comment. Hits are enriched below; roughly 14% of the tested compounds scored in any of these assays. Unless noted, the call rests on the fitted dose curve; in most records, active means well fitted curve in the direction sought with a large enough effect; inconclusive means small, poorly fitted or top-dose-only effect, or another doubt; inactive means no such curve, though single readings can be large; an effect the other way counts as inactive or inconclusive.

SMILES	NS1 function inh	Shiga toxin inh	Giardia FBPA inh	CHX counter	LmPK inhibitor
CSc1cccc(NC(=O)/C=C/c2cccc(Cl)c2)c1	-116.8%	143.4*	-10.5%	72.0*	4.2%
COC(=O)c1ccc(NC(=O)CCn2c(=O)oc3ccccc32)cc1	-7.6%	40.4*	-5.3%	28.7*	0.8%
Cc1cccc(/C=N\Nc2cn[nH]c(=O)c2Cl)c1	-5.8%	35.9*	0.7%	16.4*	-17.5%
C/C(=N\NC(=O)C(N)=O)c1ccc(NC(=O)c2cccs2)cc1	-10.3%	68.9*	-6.3%	33.1*	0.6%
CC(Sc1nc2ccccc2o1)C(=O)O (stereo unspecified)	-4.0%	78.6*	3.1%	37.0*	-17.0%
O=C(Cc1ccccc1[N+](=O)[O-])N1CCN(c2ccccc2F)CC1	-6.5%	13.7	7.1%	12.3*	0.7%
Cc1noc(C)c1-c1ccc2ncnc(Nc3ccc(F)cc3)c2c1	.	.	-0.3%	.	.
COc1cccc(N2CCN(CC(=O)C34CC5CC(CC(C5)C3)C4)CC2)c1	-2.9%	-22.5	?	-3.9	-1.0%
O=C(Nc1ccc2ccccc2c1)c1cc(F)c(F)cc1Cl	14.2%	109.6*	6.3%	47.3*	3.2%
COc1ccc(C(=O)c2ccccc2)cc1	.	44.8	-1.8%	30.6*	12.1%
CCc1ccc(Nc2nnc(SCC(=O)N(C)CC(=O)Nc3ccccc3CC)s2)cc1	16.5%	25.7	-13.1%	28.2*	-5.2%
CCOC(=O)C1=C(C)NC(=O)NC1c1ccc(OCC(=O)OC)c(OC)c1 (stereo unspecified)	1.7%	13.4	-7.4%	-2.1	-3.7%
CC(=O)N1c2ccc(S(=O)(=O)N3CCC(C(=O)Nc4cccc(C(F)(F)F)c4)CC3)cc2CC1C (stereo unspecified)	13.4%	11.0	-0.9%	-2.4	-9.3%
Cc1ccc2c(=O)cc(C(=O)NC3CCS(=O)(=O)C3)oc2c1C (stereo unspecified)	13.5%	12.9	4.9%	12.8	2.5%
O=[N+]([O-])c1cccc(NN=Nc2ccccc2)c1	8.9%	39.5*	-9.2%	29.4*	7.8%
Cc1cc(OCCn2cncn2)ccc1[N+](=O)[O-]	19.5%	9.1	1.3%	4.7	-4.4%
Cc1ccc(O)c(NC(=O)CCCC(=O)O)c1	-2.1%	15.2	-0.6%	-2.8	-1.4%
Cc1cc(NCc2ccccn2)ccc1Br	-30.8%	73.8*	.	34.1*	-10.5%
Cc1ccccc1C(=O)N1CCC(C(=O)Nc2ccc(S(=O)(=O)N3CCCCC3)cc2)CC1	-1.6%	1.1	.	-4.3	-4.9%
Cc1ccccc1N1CCN(C2CCCN(C(=O)c3snnc3C)C2)CC1 (stereo unspecified)	0.9%	-0.6	.	-2.0	-2.7%
COc1cccc2c3c(c(C)nc12)CC(CO)O3 (stereo unspecified)	.	.	-0.3%	.	.
Cc1[nH]c2ccccc2c1/C=N/NC(=O)c1cc(C(C)C)[nH]n1	1.2%	25.0	-6.4%	8.0	-2.0%
CC(C)CN1C(=O)c2ccc(C(=O)NCc3ccccn3)cc2C1=O	4.3%	0.4	.	-2.5	-5.4%
CC(C)(C)c1ccc(S(=O)(=O)N2CCC(NC(=O)c3ccco3)CC2)cc1	-0.4%	-9.4	.	-6.2	0.7%
O=C1CCN(Cc2ccc([N+](=O)[O-])cc2)CCN1[C@H](CO)c1ccccc1	-5.1%	-3.7	14.3%	-3.4	-8.5%
SMILES	NS1 function inh	Shiga toxin inh	Giardia FBPA inh	CHX counter	LmPK inhibitor
Cc1ccc(NC(=O)CCC(=O)c2cccs2)cc1	-8.9%	52.4	-2.8%	16.3*	-6.9%
CCn1nc(C)c(CNC(=O)Nc2ccc3c(c2)OCO3)c1C	.	91.3	2.4%	45.3*	-3.8%
CCCOc1ccc(CCc2n[nH]c(=S)n2Cc2ccccc2)cc1	11.1%	-11.7	-5.4%	-4.6	?
COc1cc2c(cc1OC)C(C(=O)c1ccc(OC)c(OC)c1O)=NCC2	.	.	-28.4%	.	.
COc1ccc(-c2noc(-c3ccccc3C(=O)Nc3cccc(OC)c3)n2)cc1	6.9%	24.4	-2.9%	3.0	4.5%
O=[N+]([O-])c1cc(/C=N\Nc2nc(-c3ccccc3)cs2)ccc1O	.	92.6	-12.7%	22.6*	2.3%
CCCNC(=O)OC[C@@H]1O[C@H](CCO/N=C(\C)CCN2CCCc3nc(C)c(C)cc32)C=C[C@@H]1Oc1ccc(OC)cc1	.	.	4.2%[12.9 µM]	.	.
COc1ccc(C(=O)O/N=C2\CCCc3nonc32)cc1	-7.4%	-2.6	11.9%	-1.0	-4.1%
COc1ccc(CNC(=O)C[C@H]2C(=O)N(CCc3ccccc3)C[C@@H]2Cc2ccccc2)cc1	-18.7%	-2.4	-0.4%	-1.9	-1.8%
O=C(NNc1nc(-c2ccc(Br)cc2)cs1)c1ccco1	17.6%	80.5*	4.9%	31.4*	0.8%
Cc1ccc(C(=O)Nc2cccc(NC(=O)c3ccc(C)o3)n2)o1	-46.4%	15.3	1.2%	6.0	0.3%
CCOC(=O)c1c(O)cc(C)cc1Nc1ccccc1	-3.5%	-2.1	-4.1%	11.5	3.1%
CCOc1nc(NCCO)nc(Nc2ccccc2F)n1	-2.2%	48.1	-2.0%	16.6*	-3.7%
O=S(=O)(c1ccccc1)c1nc(-c2cccc(Cl)c2)oc1N1CCOCC1	4.1%	-12.5	.	2.9	-8.1%
COc1cccc(NC(=O)CN2CCSc3ccccc32)c1	.	-0.5	-8.9%	7.5	-1.6%
CCN(CC(=O)Nc1cccc(C(C)=O)c1)S(=O)(=O)c1ccccc1	6.3%	3.4	0.0%	-1.7	6.3%
Cc1ccc(NC(=O)c2ccc3c(c2)C(=O)N(c2cc(C)ccc2C)C3=O)nc1	-9.0%	68.2*	-3.5%	28.7*	0.1%
COc1ccc(NC(=O)c2ccc(COc3ccccc3OC)o2)cc1OC	9.4%	5.9	.	3.3	2.7%
COc1cccc(Cn2c(=O)c(-c3ccc(F)cc3)nc3cnc(OC)nc32)c1	.	.	-0.5%	.	.
Oc1ccc(/C=N/N2CCOCC2)c(O)c1O	.	-5.2	5.61µM*	12.8	-2.8%
COc1ccc(O)c(N)c1	0.5%	24.3	3.54µM*	16.1	?
O=C(NCc1ccccc1)C1COc2ccccc2O1 (stereo unspecified)	1.0%	59.2*	-8.0%	19.5*	2.5%
O=C(CCn1c(=O)oc2ccccc21)Nc1nc2ccccc2s1	-9.9%	44.0*	-3.5%	13.0*	1.1%
